We go through 27 compounds from ChEMBL document CHEMBL1157539, “Thousands of chemical starting points for antimalarial lead identification” (Nature, 2010).

As usually defined, the Inhibition is how much of the control response was suppressed. A lower Inhibition goes with a weak effect.

Holding throughout (type): functional
The test system of assay [1] is Plasmodium falciparum. Nature of the assay: GSK_TCMDC: Inhibition of Plasmodium falciparum 3D7 in whole red blood cells, using parasite LDH activity as an index of growth. Test compounds present at 2uM.
Assay [2] deals with Plasmodium falciparum. Kind of assay: GSK_TCMDC: Inhibition of Plasmodium falciparum Dd2 in whole red blood cells, using parasite LDH activity as an index of growth. Test compounds present at 2uM.
Assay [3] relates to HepG2. Kind of assay: GSK_TCMDC: Percent inhibition of human HepG2 cell line. Test compounds present at 10uM.

For `O=C(/C=C/c1ccc(Cl)c(Cl)c1)NCCCCCCN1CCCN(C(=O)Nc2ccc(F)c(Cl)c2)CC1`, the Inhibition is on record as 98% in assay [1], 1% in assay [2] and 30% in assay [3].

`Nc1ccc(-c2nc3cc(Cc4ccc5[nH]c(-c6ccc(N)cc6)nc5c4)ccc3[nH]2)cc1`: the Inhibition in assay [1] came to 100%; in assay [2], 96%; in assay [3], 47%.

On to `CC(=O)c1ccccc1OCCSc1nnc(Cc2cccs2)n1C1CCCCC1`, for which the results for the Inhibition in assay [1], in assay [2] and in assay [3] were 87%, 1% and 19%, respectively.

With `COc1c(C2CCN(CCN3CCC(NC(=O)c4ccc(-c5ccc(C(F)(F)F)cc5)cc4)CC3)CC2)ccc2c1CCCC2`, the Inhibition in assay [1] turned out to be 82%; in assay [2], 35%; in assay [3] it was 42%.

For `O=c1cc(NCCCN(Cc2ccccc2)Cc2ccccc2)[nH]c2ccccc12`, the Inhibition in assay [1] turned out to be 100%; in assay [2] it was 93%; in assay [3] it was 7%.

Take `Cc1cc(C(=O)CN2C(=O)NC3(CCCc4ccccc43)C2=O)c(C)n1Cc1ccc(F)cc1` (stereo unspecified): the values for the Inhibition in assay [1], in assay [2] and in assay [3] were 92%, 53% and 4%, respectively.

With `Br.CC1(C)N=C(N)N=C(N)N1OCc1cccc2c1ccc1ccccc12`, the Inhibition in assay [1] stood at 95%; in assay [2], 97%; in assay [3], 63%.

Take `CCCNCc1ccc(-c2ccc(CN(CCOC)C(=O)Cc3cccnc3)cc2)nc1.O=C(O)C(F)(F)F`: the values for the Inhibition in assay [1], in assay [2] and in assay [3] were 92%, 13% and 10%, respectively.

`Cc1cc(-c2cccc(CNCCc3ccc(Cl)cc3)c2)cnc1N.Cl`: the Inhibition in assay [1] was found to be 90%; in assay [2], 3%; in assay [3], 19%.

`O=C(COc1ccccc1Cl)N1CCc2cc3nccc(N4CCN5CCC[C@H]5C4)c3cc21`: the Inhibition is reported as 91% in assay [1], 99% in assay [2] and 4% in assay [3].

In the case of `COc1ccc(CCN(C)CCOc2ccc(NC(=O)c3ccc([N+](=O)[O-])c4c(=O)c5ccccc5[nH]c34)cc2)cc1OC`, the Inhibition in assay [1] stood at 91%; in assay [2], 25%; in assay [3] it was 38%.

Regarding `O=C(NCc1ccc(F)cc1)Nc1cccc(-c2ccc(-c3nc4cc(F)ccc4[nH]3)cc2)c1`, the Inhibition in assay [1] was found to be 100%; in assay [2], 96%; in assay [3], 7%.

`COc1ccccc1CN1CCC(CNC(=O)c2cc(-c3ccc(N(C)C)cc3)cs2)C1.O=C(O)C(F)(F)F` (stereo unspecified): the Inhibition is listed as 82% in assay [1], 16% in assay [2] and 17% in assay [3].

`COc1cccc(-c2ccc(C(=O)NC3CCN(Cc4ccc(C(C)(C)C)cc4)CC3)s2)c1.O=C(O)C(F)(F)F`: the Inhibition is given as 85% in assay [1], 23% in assay [2] and 43% in assay [3].

Consider `CCc1ccc(C2CCN(CCCCNC(=O)c3ccc(NC(=O)c4ccc(Cl)cc4)cc3)CC2)cc1`, for which the Inhibition came out at 100% in assay [1], 63% in assay [2] and 15% in assay [3].

As to `O=C(Nc1ccc2c(c1)CCC2)N[C@H]1CCN(Cc2ccc(OCCCN3CCCCC3)cc2)C1`, the Inhibition in assay [1] came to 96%; in assay [2] it was 0%; in assay [3] it was 9%.

As for `CCOC(=O)C(=O)N1c2ccc(OCC)cc2-c2c(ssc2=S)C1(C)C`, the Inhibition in assay [1] was 99%; in assay [2], 100%; in assay [3], 5%.

For the compound `CN(C)C(CNC(=O)c1cc(-c2ccncc2)c(-c2cc3ccccc3[nH]2)o1)c1ccccc1.O=C(O)C(F)(F)F` (stereo unspecified), the Inhibition in assay [1] was 96%; in assay [2] it was 62%; in assay [3], 3%.

In the case of `O=c1cc(NCCCNCc2cccc(OC(F)(F)F)c2)[nH]c2ccccc12`, the values for the Inhibition in assay [1], in assay [2] and in assay [3] were 97%, 72% and 0%, respectively.

Regarding `O=C(/C=C/c1ccc(Cl)c(Cl)c1)N1CCC(NCc2ccc3[nH]ccc3c2)CC1`, the results for the Inhibition in assay [1], in assay [2] and in assay [3] were 97%, 1% and 44%, respectively.

`Cc1cc(OCCCN2CCN(CCN3CCOCC3)CC2)ccc1NC(=O)COc1ccc(Cl)cc1C(=O)c1cc(Cl)cc(C#N)c1`: the Inhibition in assay [1] is 99%; in assay [2], 78%; in assay [3] it was 30%.

As for `CN(C)CCCn1cncc1-c1ccc2ncnc(Nc3ccc4c(cnn4Cc4ccccc4)c3)c2c1`, the results for the Inhibition in assay [1], in assay [2] and in assay [3] were 100%, 77% and 17%, respectively.

On to `O=C(O)C(F)(F)F.O=S(=O)(NCCN1CCCC1)c1ccc(-c2cccc(CNCCc3cccs3)c2)s1`, for which the Inhibition is on record as 99% in assay [1], 44% in assay [2] and 39% in assay [3].

For the compound `OCCOCn1cnc2cnc(N[C@H]3OC[C@H](O)[C@@H](O)[C@@H]3O)nc21`, the Inhibition amounted to 82% in assay [1], 0% in assay [2] and 42% in assay [3].

As for `C=CC[C@H](C[C@H](O)[C@H](Cc1ccccc1)NC(=O)c1ccc(-c2cccnn2)cc1)C(=O)NC1CCCCC1`, the Inhibition in assay [1] is 83%; in assay [2], 0%; in assay [3], 2%.

For the compound `CC(=O)Nc1nc(C(=O)Nc2cccc(-c3cccc(-c4nc5cc(F)ccc5[nH]4)c3)c2)cs1`, the values for the Inhibition in assay [1], in assay [2] and in assay [3] were 100%, 100% and 39%, respectively.

For `CC(C)(CN)c1nc(-c2ccc(Cl)c(O)c2)c(-c2ccncc2)[nH]1.Cl`, the Inhibition in assay [1] is reported as 97%; in assay [2], 98%; in assay [3], 34%.
